± gives the standard deviation of the averaged measurements.
Legend:
IL-6-GFP PC-9GR = experiment: cell viability (CCK-8 OD) relative to DMSO control (fraction of control); higher = more viable cells; conditions: compound concentration: 10 uM; treatment time: 48 h
Outline: (§1)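 A purchased 510-compound library was screened at a final 10 μM for 48 h against PC-9 and PC-9GR lung cancer cells overexpressing IL-6-GFP via a lentiviral construct, seeded at 3000 cells/well in 96-well plates. GFP imaging was done on a parallel plate set. For viability, CCK-8 absorbance was recorded and each well's optical density was divided by that of the vehicle control well. There were two independent replicates.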

IL-6-GFP PC-9 = experiment: as above; conditions: compound concentration: 10 uM; treatment time: 48 h
Outline: as §1

SMILES | cell viability (IL-6-GFP PC-9GR) | cell viability (IL-6-GFP PC-9)
Nc1nc(=S)c2[nH]cnc2[nH]1 [Thioguanine] | 1.37 ± 0.42 | 1.2 ± 0.061
C[Se]CC[C@H](N)C(=O)O [L-SelenoMethionine] | 1.19 ± 0.22 | 1.28 ± 0.098
O.S=c1nc[nH]c2nc[nH]c12 [6-Mercaptopurine (6-MP) Monohydrate] | 0.92 ± 0.11 | 0.978 ± 0.19
CNC(=O)c1cc(Oc2ccc(NC(=O)Nc3ccc(Cl)c(C(F)(F)F)c3)c(F)c2)ccn1.O [Regorafenib Monohydrate] | 0.659 ± 0.32 | 0.21 ± 0.28
CN1C(C(=O)Nc2ccccn2)=C(O)c2sc(Cl)cc2S1(=O)=O [Lornoxicam] | 0.71 ± 0.3 | 1.1 ± 0.23
Cl.NC1=NCC2c3ccccc3Cc3ccccc3N12 (stereo unspecified) [Epinastine HCl] | 0.9943 ± 0.0026 | 1.22 ± 0.014
COc1cc(C(=O)NS(=O)(=O)c2ccccc2C)ccc1Cc1cn(C)c2ccc(NC(=O)OC3CCCC3)cc12 [Zafirlukast] | 1.31 ± 0.026 | 0.967 ± 0.023
CCOC(=O)c1ccc(C#Cc2ccc3c(c2)C(C)(C)CCS3)nc1 [Tazarotene] | 1.32 ± 0.14 | 1.15 ± 0.041
Cl.c1ccc2c(c1)CCCC2C1=NCCN1 (stereo unspecified) [Tetrahydrozoline HCl] | 0.987 ± 0.049 | 1.13 ± 0.15
CN1C2=CC(=O)/C(=N\NC(N)=O)C=C2CC1S(=O)(=O)[O-].[Na+] (stereo unspecified) [Carbazochrome sodium sulfonate (AC-17)] | 1.16 ± 0.028 | 1.04 ± 0.16
CC(C)c1c(C(=O)Nc2ccccc2)c(-c2ccccc2)c(-c2ccc(F)cc2)n1CCC(O)CC(O)CC(=O)O (stereo unspecified) [atorvastatin] | 0.904 ± 0.21 | 0.866 ± 0.015
O=C([O-])CC(O)(CC(=O)[O-])C(=O)[O-].O=C([O-])CC(O)(CC(=O)[O-])C(=O)[O-].[BiH6+3].[K+].[K+].[K+] [Gastrodenol] | 0.722 ± 0.25 | 0.986 ± 0.29
COc1ccc2c(c1)c(CC(=O)OCC(=O)O)c(C)n2C(=O)c1ccc(Cl)cc1 [Acemetacin] | 1.07 ± 0.14 | 0.954 ± 0.2
CN1CCN(C(c2ccccc2)c2ccccc2)CC1.Cl.Cl [Cyclizine 2HCl] | 1.06 ± 0.31 | 0.972 ± 0.038
CCOC(=O)OC1(C(=O)OCCl)CCC2C3CCC4=CC(=O)C=CC4(C)C3C(O)CC21C (stereo unspecified) [Loteprednol etabonate] | 1.21 ± 0.051 | 0.944 ± 0.063
Cc1ccc(Nc2nccc(N(C)c3ccc4c(C)n(C)nc4c3)n2)cc1S(N)(=O)=O.Cl | 0.886 ± 0.13 | 0.532 ± 0.1
CC(C)Cc1ccc(C(C)C(=O)O)cc1.NCCCCC(N)C(=O)O (stereo unspecified) [Ibuprofen Lysine] | 1.28 ± 0.21 | 1.25 ± 0.29

SMILES | cell viability (IL-6-GFP PC-9GR) | cell viability (IL-6-GFP PC-9)
CCCCC1(COC(=O)CCC(=O)O)C(=O)N(c2ccccc2)N(c2ccccc2)C1=O [Suxibuzone] | 0.768 ± 0.21 | 1.07 ± 0.21
N#CC1(c2ccc(NC(=O)c3cccnc3NCc3ccncc3)cc2)CCCC1 [Apatinib] | 0.0432 ± 0.2 | 1.177 ± 0.0032
Cl.O=C(OCC(O)CO)c1ccccc1Nc1ccnc2cc(Cl)ccc12 (stereo unspecified) [Glafenine HCl] | 1.04 ± 0.32 | 1.05 ± 0.25
Cc1nnc(C(=O)NC(C)(C)c2nc(C(=O)NCc3ccc(F)cc3)c(O)c(=O)n2C)o1 [Raltegravir (MK-0518)] | 1.21 ± 0.063 | 1.39 ± 0.3
NC1CCCCC1N.O=C([O-])C(=O)[O-].[Pt+2] (stereo unspecified) [Oxaliplatin] | 0.678 ± 0.016 | 1.2 ± 0.099
Cn1cnc2c(F)c(Nc3ccc(Br)cc3F)c(C(=O)NOCCO)cc21 | 0.812 ± 0.043 | 1.2 ± 0.19
Cc1cc(S(=O)(=O)[O-])c2c(C)ccc(C(C)C)cc1-2.[Na+] [Sodium gualenate] | 1.45 ± 0.46 | 0.583 ± 0.022
CCC(C(=O)O)c1ccc(N2Cc3ccccc3C2=O)cc1 (stereo unspecified) [Indobufen] | 0.908 ± 0.059 | 1.11 ± 0.049
COc1cc2nccc(Oc3ccc(NC(=O)NC4CC4)c(Cl)c3)c2cc1C(N)=O [Lenvatinib (E7080)] | 1.11 ± 0.064 | 0.9 ± 0.081
Nc1ccccc1NC(=O)c1ccc(CNC(=O)OCc2cccnc2)cc1 [Entinostat (MS-275)] | 0.59 ± 0.036 | 0.465 ± 0.028
O.O.O=C([O-])CCNC(=O)c1ccc(N=Nc2ccc(O)c(C(=O)[O-])c2)cc1.[Na+].[Na+] [Balsalazide disodium] | 1.24 ± 0.25 | 1.34 ± 0.11
CC1=NN(c2ccc(C)c(C)c2)C(=O)/C1=N\Nc1cccc(-c2cccc(C(=O)O)c2)c1O.NCCO.NCCO [Eltrombopag Olamine] | 1.23 ± 0.034 | 0.966 ± 0.02
Cc1nc(Nc2ncc(C(=O)Nc3c(C)cccc3Cl)s2)cc(N2CCN(CCO)CC2)n1.O [Dasatinib Monohydrate] | 0.687 ± 0.054 | 0.488 ± 0.059
C=C1CCC2C(C)(CO)C(O)CCC2(C)C1C/C=C1\C=COC1=O (stereo unspecified) [Dehydroandrographolide] | 1.17 ± 0.35 | 1.24 ± 0.12
Cc1ccc(C(C)C)cc1 [p-Cymene] | 0.822 ± 0.24 | 1.249 ± 0.011
Cc1cnc(Nc2ccc(OCCN3CCCC3)cc2)nc1Nc1cccc(S(=O)(=O)NC(C)(C)C)c1 | 0.186 ± 0.081 | 0.3 ± 0.12

— the supplement of paper PMC8866396
